This passage reports growth results from PubChem BioAssay (NCI).

Test in all cases: NCI-60 one-dose screen, 48 h (100 = growth as untreated, 0 = no growth, -100 = all killed)
Common to all, as to settings: 10 µM unless noted

For assay [1], the system named is SR leukemia.
The subject of assay [2] is RPMI-8226 leukemia.
The subject of assay [3] is OVCAR-8 ovarian.
The subject of assay [4] is OVCAR-5 ovarian.
Assay [5] has as its system OVCAR-4 ovarian.
Assay [6] has as its system SK-OV-3 ovarian.
Assay [7] relates to IGROV1 ovarian.
Assay [8] has as its system OVCAR-3 ovarian.
Assay [9] has as its system HS 578T breast.
For assay [10], the system named is NCI/ADR-RES ovarian.

This is part of a sample that, as a whole, favours compounds with a hit. Of some 83,000 tested, about 20% had one in any assay.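 The endpoint reported here, percent growth, reads 100 for growth as untreated, 0 for no net growth and -100 for all cells dead.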 A number with no mark means an inactive call. Active and inactive are the calls of the source. The calls were made as follows: active = growth percent below 10; inactive = the rest.

For the compound `Cc1ccc(C)n1/C=C/n1c(C)ccc1C`, the growth was 122% in [1]; 78.6% in assay [2]; 99.3% in assay [3]; 101% in assay [4]; 98.4% in [5]; 100% in assay [6]. Further, the growth in assay [7] was 16.2%; in assay [8], 146%; in assay [9] it was 113%; in assay [10] it was 92.4%.
Take `O=C1/C(=C/c2ccc(C(F)(F)F)cc2)COc2ccc(O)cc21`: the growth was 9.82% (active) in assay [1]; -23.2% (active) in assay [2]; 76.4% in [3]; 96.5% in assay [4]; 82.7% in assay [5]; 116% in assay [6]. For the same compound, the growth is 82.5% in assay [7], 94.8% in assay [8], 95.8% in [9] and 94.3% in assay [10].
Consider `CSCCC(NC(=O)c1ccccc1)C(=O)N/N=C1\S/C(=C/c2ccc(Cl)cc2)C(=O)N1C` (stereo not given), for which the growth is 38.2% in assay [1]; 49.9% in assay [2]; 71.1% in assay [3]; 94.5% in assay [4]; 88.8% in [5]; 84.5% in assay [6]. Moreover, the growth was 95.7% in [7], 108% in [8], 80.5% in assay [9] and 96.7% in assay [10].
For `COc1cc2c(cc1O)[C@@]1(C)[C@H](c3ccccc3Br)OC(=O)N1CC2`, the growth is 86.6% in assay [1]; 67.1% in assay [2]; 88.2% in [3]; 121% in assay [4]; 76.6% in assay [5]; 107% in [6]. For the same compound, the growth in assay [7] is 111%; in [8], 94.1%; in [9], 97.9%; in [10], 83.8%.
For `Cc1cc(N2CCN(C)CC2)nc(NCc2cc(Nc3ccnc4cc(Cl)ccc34)ccc2F)n1`, the growth in assay [1] is -32% (active); in [2] it was -29.6% (active); in assay [3] it was 6.32% (active); in [4], -3.76% (active); in [5], 14.9%; in assay [6], 23%. The growth was 10.4% in [7], -46.8% (active) in assay [8], 11% in assay [9] and 18.7% in assay [10].
Turning to `COc1cccc(/C=C2\COc3ccc(O)cc3C2=O)c1`, the growth in assay [1] was 5.49% (active); in assay [2], -24.8% (active); in assay [3], 80.7%; in assay [4], 101%; in [5], 95%; in [6], 114%. In addition, the growth is 84.4% in assay [7], 78.4% in [8], 91.1% in [9] and 89.9% in assay [10].
With `Nc1c(C(=O)Nc2cccc3ncccc23)sc2nc3c(cc12)C(=O)CCC3`, the growth in assay [1] was 41.4%; in [2], 59.6%; in [3], 78.9%; in assay [4], 69.8%; in assay [5] it was 71.1%; in assay [6] it was 21.3%. Further, the growth in [7] is 59%; in [8] it was 37.4%; in [9], 5.47% (active); in [10] it was 72.8%.
In the case of `C=CC(C)(O)CC/C=C(\CO)C(=O)OC1C(C)OC(O[C@](C)(C=C)CC/C=C(\CO)C(=O)O[C@H]2C[C@@]3(C(=O)OC4OC(CO)C(O)C(O)C4OC4OC(C)C(OC5OC(CO)C(O)C5O)C(OC5OC(CO)C(O)C(O)C5O)C4O)C(CC2(C)C)C2=CCC4[C@@]5(C)CC[C@H](OC6OC(COC7OC(C)C(O)C(O)C7OC7OCC(O)C(O)C7O)C(O)C(O)C6NC(C)=O)C(C)(C)C5CC[C@@]4(C)[C@]2(C)C[C@H]3O)C(O)C1O` (stereo not given in full), the growth in assay [1] is -26.7% (active); in assay [2], 41.4%; in [3], 10.3%; in [4], 11.8%; in assay [5], -29.2% (active); in [6], -79.8% (active). The growth in assay [7] is -49.2% (active); in assay [8] it was -94% (active); in [9], -31.4% (active); in assay [10], 17.5%.
In the case of `COc1cc(Nc2c3ccc(Cl)cc3nc3ccc(OC)cc23)c2ncccc2c1`, the growth in assay [1] is 19.8%; in assay [2], 55.5%; in assay [3] it was 46.1%; in [4] it was 70.2%; in assay [5], 20.3%; in assay [6], 52.5%. In addition, the growth in [7] is 32.2%; in assay [8] it was 33.9%; in [9], 65.1%; in [10], 53.9%.
As to `CNC(=O)c1cc(Oc2ccc3nc(NC(=O)Nc4ccc(Cl)c(Cl)c4)sc3c2)ccn1`, the growth was 15.4% in assay [1]; 63% in assay [2]; -34.6% (active) in assay [3]; 85.6% in assay [4]; -39.9% (active) in assay [5]; 73.5% in assay [6]. Further, the growth in assay [7] was 54.6%; in assay [8], 24.7%; in assay [9], -2.92% (active); in assay [10], -17.7% (active).
`Cn1cc(C(=O)c2nc(-c3c[nH]c4ccc(Br)cc34)no2)c2cc(Br)ccc21`: the growth in assay [1] is 6.41% (active); in assay [2] it was 86.6%; in [3], 48.6%; in assay [4] it was 82.7%; in assay [5], -0.341% (active); in assay [6], 87.7%. In addition, the growth was 69.5% in assay [7], 92.7% in assay [8], 80.3% in assay [9] and 56.1% in assay [10].
Consider `O=C(O)c1cn(C2CC2)c2cc(N3CCN(C(=O)N/N=C/c4ccccc4)CC3)c(F)cc2c1=O`, for which the growth in assay [1] was 54.4%; in assay [2] it was 104%; in assay [3], 96.3%; in assay [4], 110%; in assay [5] it was 102%; in assay [6], 95.8%. The growth in assay [7] was 102%; in assay [8] it was 102%; in assay [9] it was 105%; in assay [10], 97.4%.
Consider `CC(C)=CC(=O)N[C@@H]1CC2CCC3C(CC[C@@]4(C)C3CC[C@@H]4C(C)N(C)C)[C@@]2(C)C[C@@H]1O` (stereo not given in full), for which the growth was -39.8% (active) in assay [1]; -2.36% (active) in assay [2]; 81.8% in [3]; 81.4% in assay [4]; 11.5% in assay [5]; 81.3% in [6]. In addition, the growth in assay [7] is 61.9%; in assay [8] it was 46.5%; in [9], 59.7%; in assay [10], 52.5%.
For the compound `O=c1ccc2nc(C(F)(F)F)nn(-c3ccccc3)c-2c1`, the growth in [1] is -11.3% (active); in [2] it was 45.8%; in assay [3] it was 73.1%; in assay [4], 102%; in assay [5], 79.8%; in [6], 79.3%. Also, the growth in [7] is 71.7%; in [8] it was -26.1% (active); in assay [9], 74%; in assay [10] it was 84%.
As for `COc1ccc(Cn2cc(C(=O)N=Nc3c(O)[nH]c4c(Cl)cccc34)nn2)cc1`, the growth was 80.3% in [1]; 106% in [2]; 97.4% in [3]; 123% in [4]; 104% in assay [5]; 113% in [6]. Further, the growth was 103% in [7], 113% in assay [8], 97.5% in assay [9] and 105% in assay [10].
As to `Cc1cc(F)ccc1S(=O)(=O)Nc1cc(-c2c(O)ccc3ccccc23)c(O)c2ccccc12`, the growth was 18.8% in [1]; 11.6% in [2]; 37.1% in assay [3]; 56.9% in assay [4]; -8.24% (active) in assay [5]; 52.3% in assay [6]. Also, the growth is 27.6% in assay [7], 17.3% in [8], 42.3% in assay [9] and 31.3% in assay [10].
Consider `C/C(=N\Nc1nc(C)cs1)c1cc2ccccc2o1`, for which the growth is 109% in assay [1]; 88.5% in [2]; 93.3% in assay [3]; 103% in assay [4]; 94.2% in [5]; 105% in [6]. For the same compound, the growth was 75.8% in assay [7], 94.1% in [8], 88.8% in [9] and 102% in [10].
As to `c1ccc2cc(Cn3c[n+](Cc4ccc5ccccc5c4)c4ccccc43)ccc2c1`, the growth in [1] was -66.7% (active); in [2], -53.6% (active); in assay [3] it was -47.9% (active); in assay [4], 22.3%; in [5] it was -14.9% (active); in assay [6] it was -0.377% (active). Moreover, the growth in [7] was -42.4% (active); in [8], -50.8% (active); in assay [9] it was 3.56% (active); in assay [10], 91.2%.
`CCCCCCC(CCCC)COC(=O)c1ccc(Cl)cc1` (stereo not given): the growth in assay [1] was 99.1%; in assay [2], 108%; in assay [3] it was 109%; in assay [4], 115%; in [5], 99.4%; in [6], 107%. Also, the growth in [7] is 111%; in assay [8] it was 114%; in assay [9] it was 109%; in assay [10] it was 115%.
Take `CN(C)c1ccc(-c2cc(-c3ccc(Nc4nc(Nc5ccc(Cl)cc5)nc(Nc5ccc(Cl)cc5)n4)cc3)nc(N)c2C#N)cc1`: the growth in assay [1] is 40.6%; in assay [2], -27.1% (active); in [3] it was 68%; in assay [4], 87.1%; in assay [5] it was 88.5%; in assay [6], 102%. Moreover, the growth is 55% in assay [7], 88.3% in assay [8], 82.5% in [9] and 78% in [10].
With `Cc1c2cnccc2c(C)c2c1c1cc(C3OCCCO3)ccc1n2C`, the growth in assay [1] was 4.22% (active); in assay [2], -21.6% (active); in assay [3], 6.68% (active); in [4], -3.71% (active); in assay [5], -2.47% (active); in [6], -6.97% (active). Besides, the growth was 2% (active) in [7], 0.203% (active) in assay [8], -3.27% (active) in assay [9] and -9.92% (active) in assay [10].
With `CN1CCN(CCCOc2ccc3ncnc(Nc4ccc(Oc5cccc(F)c5)c(Cl)c4)c3c2)CC1`, the growth was 1.08% (active) in assay [1]; -30.1% (active) in assay [2]; 31.6% in assay [3]; 25.4% in [4]; 3.58% (active) in [5]; 8.4% (active) in assay [6]. Also, the growth in assay [7] is -5.39% (active); in assay [8] it was 0.254% (active); in assay [9] it was 42.3%; in assay [10], 41.9%.
As to `CC(C)[C@@]12C[C@@H](OC(=O)COC(=O)c3ccccc3)[C@@](C)(O1)[C@@H]1CC[C@@H](C)[C@H]1[C@@H]2OC(=O)/C=C/c1ccccc1`, the growth in assay [1] is 78.6%; in assay [2], 85.3%; in [3] it was 31.7%; in [4], 95.7%; in assay [5] it was 87.2%; in assay [6], 88.1%. For the same compound, the growth in assay [7] was 114%; in assay [8] it was 94.8%; in assay [9] it was -14.4% (active); in [10] it was 25.2%.
Take `COC(=O)Cc1nc(C#N)c(N(C)C)o1`: the growth in [1] is 94.9%; in assay [2], 102%; in assay [3], 101%; in assay [4] it was 94.7%; in [5], 107%; in assay [6], 92.7%. The growth in [7] was 103%; in assay [8], 109%; in [9], 87.1%; in assay [10], 101%.
For `COc1ccc(C2C3=C(COC3=O)N(CCO)c3cc4c(cc32)OCCO4)cc1OC` (stereo not given), the growth was 16.8% in assay [1]; 28.5% in [2]; 53.3% in [3]; 67.1% in assay [4]; 41.3% in [5]; 29.2% in assay [6]. Moreover, the growth in assay [7] is 37.1%; in [8], -37% (active); in assay [9] it was -11.4% (active); in assay [10] it was 65.4%.
As for `Cc1cccc(N2CCN(C(=S)c3ccc4c(c3)OCO4)CC2)c1`, the growth in assay [1] is 16.9%; in assay [2] it was 20%; in [3], 27.6%; in [4], 50.3%; in assay [5] it was 66.6%; in assay [6], 19.2%. Besides, the growth in [7] is 31.3%; in assay [8] it was -33.9% (active); in [9] it was -27.7% (active); in assay [10], -18.6% (active).
